Assay results taken from PubChem BioAssay (NCI).
“And” between values parts separate entries of the source, which are not always exact repeats. Equal entries are not always repeated. Compounds without any hit were thinned out: in the full panel of roughly 83,000, 20% have a hit.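 Assay: single dose, 48 h. Readout: percent growth (0 = no net growth; negative = cell death). Active: <10.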 Values without a mark were called inactive. The source made the active and inactive calls.

The compounds below were run on HL-60(TB) leukemia (assay: NCI-60 one-dose screen, 48 h (100 = growth as untreated, 0 = no growth, -100 = all killed)). Details: 10 µM unless noted.

Q: How did the growth turn out when `COc1ccc(C(=O)N2NC(=O)/C(=C/c3ccc(F)cc3)N=C2c2ccccc2)cc1` was run?
A: Its growth is 3.84% (active).

Q: How did the growth turn out when `CCOC(=O)N1CCN(CCCCOc2ccc(C(C)(C)CC)cc2)CC1` was run?
A: Its growth is 79.1%.

Q: Which growth does the source give for `CN(C)c1ccc(/C=C/C=N/NC(=O)c2cc(O)c(O)c(O)c2)cc1` here?
A: The growth was 84.2%.

Q: For `CC(=O)N1c2ccccc2NC2=C(C(=O)N(C)C2(C)C)C1C` (configuration not stated), which growth is on record?
A: Its growth is 7.5% (active).

Q: How did the growth turn out when `CC[C@@H](C(=O)[C@@H](C)[C@@H](O)[C@H](C)[C@@H]1O[C@@H]([C@@H](CC)C(=O)NCCc2ccc(F)cc2)CC[C@@H]1C)C1O[C@]2(C=CC(=O)[C@]3(CC[C@@](C)([C@H]4CC[C@](O)(CC)[C@H](C)O4)O3)O2)[C@H](C)C[C@@H]1C` (some centres not stated) was run?
A: Its growth is 6.93% (active).

Q: For `CC(=O)OC1Oc2ccccc2-c2oc(=O)c(-c3cc(=O)oc4cc(O)ccc34)cc21` (configuration not stated), which growth is on record?
A: Its growth is 47%.

Q: How did the growth turn out when `Cc1nc2ccccc2c(/C=C/c2ccc(Cl)cc2)c1C(=O)/C=C/c1ccc(Cl)cc1` was run?
A: The growth was -34.6% (active).

Q: With `O=C(Nc1ccc(Br)cc1)c1cc(Br)ccc1O` as the compound, how does the growth read?
A: Its growth is -18.4% (active) and -60% (active).

Q: `COc1cc(/C=C\c2cc(/C=C\c3ccc(O)c(OC)c3)n(C(=O)CNc3ccccc3OC)n2)ccc1O` was tested. Which growth did it give?
A: The growth was 25.5%.

Q: `CCOc1ccc(N(C)c2ccc(/C=C/C3=[N+](C)c4ccccc4C3(C)C)cc2)cc1` was tested. Which growth did it give?
A: The growth was -43.5% (active).

Q: Which growth does the source give for `Cc1ccc(S(=O)(=O)C2=C3C(=C(c4ccccc4)c4ccccc43)CN(S(=O)(=O)c3ccc(C)cc3)C2)cc1` here?
A: Its growth is 65.7%.

Q: `Cc1ccc(OC(=O)c2ccc(Cl)cc2)cc1` was tested. Which growth did it give?
A: The growth was 124%.

Q: With `Cc1cc(Cl)ccc1Nc1nc(C(F)(F)F)ccc1C(=O)NCC(=O)N/N=C/c1c(Cl)cccc1Cl` as the compound, how does the growth read?
A: The growth was 48.7%.

Q: How did the growth turn out when `CCOc1cc(Br)c(C(C)NC(=O)c2cccc(OC)c2)cc1OCC` (configuration not stated) was run?
A: The growth was 45.7%.

Q: For `N#Cc1c2c(nn(-c3ccccc3)c1=O)C(O)=C([N+](=O)[O-])C(c1ccccc1)C2` (configuration not stated), which growth is on record?
A: The growth was 58.5%.

Q: With `Cc1ccc(/C=N/NC(N)=S)s1` as the compound, how does the growth read?
A: The growth was 101%.

Q: With `O=C(c1ccccc1)c1ccc(Oc2ccc([N+](=O)[O-])cc2[N+](=O)[O-])cc1` as the compound, how does the growth read?
A: The growth was 43.6%.

Q: With `COC(=O)/C(=C\c1c(-c2ccccc2)[nH]c2ccccc12)S(C)(=O)=O` as the compound, how does the growth read?
A: Its growth is 1.54% (active).

Q: Which growth does the source give for `COc1ccc(-c2nocc2-c2cc(OC)c(OC)c(OC)c2)cc1` here?
A: Its growth is -14.7% (active).

Q: With `O=C(O)/C=C(\c1nc2ccc([N+](=O)[O-])cc2[nH]1)c1cc(Cl)ccc1O` as the compound, how does the growth read?
A: Its growth is 10.8%.

Q: How did the growth turn out when `C#CCC(C(=O)OCC)C(=O)OCC` was run?
A: The growth was 101%.

Q: For `COc1cc(OC)c(C(=O)/C=C/c2ccc(C(F)(F)F)cc2)c(OC)c1`, which growth is on record?
A: The growth was 45.1%.

Q: How did the growth turn out when `OC(c1ccccc1)C(NC(Cc1ccccc1)c1ccccc1)c1ccccc1` (configuration not stated) was run?
A: The growth was 112%.

Q: `O=C(CN1CCN(c2cc3c(cc2F)c(=O)c(C(=O)O)cn3C2CC2)CC1)Nc1ccc(Cl)cc1` was tested. Which growth did it give?
A: The growth was 89.5% and 98.4%.

Q: Which growth does the source give for `O=C(Cn1cc(CN2CCCCCC2)nn1)Nc1ccc2c(ccn2Cc2ccccc2)c1` here?
A: The growth was 92.2%.

Q: With `CC(=O)Oc1ccc(C(c2ccc(OC(C)=O)cc2)c2ccccn2)cc1` as the compound, how does the growth read?
A: The growth was 102%.

Q: Which growth does the source give for `COc1ccc(\C=N/N=C(N)/C(N)=N\N=C/c2ccc(OC)cc2)cc1` here?
A: The growth was 91.5%.

Q: For `COc1ccc(-c2nc(SCC(C)C)nc(N/N=C\c3ccc(F)cc3)c2C#N)cc1`, which growth is on record?
A: The growth was 83.4%.

Q: For `N#CCCN=Nc1c(O)[nH]c2ccc(F)cc12`, which growth is on record?
A: Its growth is 110%.

Q: `COc1ccccc1NC(=O)OCC#CCOC(=O)Nc1ccccc1OC` was tested. Which growth did it give?
A: Its growth is 85.4% and 64.8%.

Q: For `O=C(Cn1c(C(=O)c2ccccc2)nc2ccccc21)c1ccc(F)cc1`, which growth is on record?
A: Its growth is 17.4%.

Q: With `O=C(CC(c1ccccc1)N1CCOCC1)c1ccccc1` (configuration not stated) as the compound, how does the growth read?
A: The growth was 83.1%.

Q: For `COc1ccc2occ(C3=C(c4c[nH]c5ccccc45)C(=O)N(O)C3=O)c2c1`, which growth is on record?
A: The growth was 97.3%.

Q: For `CCCC(C)OCC(=O)O` (configuration not stated), which growth is on record?
A: Its growth is 88.8%.

Q: With `CC1=CC[C@@H]2C(C)(C)C(=O)CC[C@@]2(C)[C@@H]1COc1ccc2ccc(=O)oc2c1` as the compound, how does the growth read?
A: Its growth is 85.9%.

Q: How did the growth turn out when `COC(=O)c1nc(-c2ccc(C)cc2)oc1S(=O)(=O)c1cccc(OC)c1` was run?
A: Its growth is 44.7%.

Q: `O=C(Cc1ccccc1)NC(c1ccc(Cl)cc1)c1c(O)ccc2ccccc12` (configuration not stated) was tested. Which growth did it give?
A: Its growth is 7.2% (active).
